The source of these data is the supplement of paper PMC7366291.

Structures are written as SMILES. Where a name gives a salt, the structure may show the parent alone. ± gives the standard deviation or the standard deviation of the averaged measurements.

Holding throughout (settings): 25 µM; exposure: 24-48 hpf
Assay [1] has as its system Danio rerio Tg(wt1b:EGFP) embryo, pronephros. The assay can be described thus: glomerular separation, fold change vs DMSO control; higher = glomeruli further apart (abnormal). The essentials: (§1)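 Dechorionated Tg(wt1b:EGFP) zebrafish embryos were treated with 25 μM compound in 0.5% DMSO, in HEPES-buffered E3 with 0.003% PTU, from 24 to 48 hpf at 28.5°C. On maximum projections of dorsal pronephros images, 16 hand-placed reference points in Fiji gave distances and angles, and values more than 2 SD from the feature mean were left out. Results are fold changes over the mean of same-day DMSO-treated embryos.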

For assay [2] the test system is unchanged. The assay can be described thus: glomerular width (mean of left and right), fold change vs DMSO control; higher = wider glomerulus. The essentials: as §1
Assay [3] has the same test system. Kind of assay: fraction of imaged embryos annotated as normal kidney; higher = less nephrotoxic; extreme values may be limits of the assay. The method in brief:
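Dechorionated Tg(wt1b:EGFP) zebrafish embryos were incubated with 25 μM compound in 0.5% DMSO, 5 mM HEPES-buffered E3 and 0.003% PTU from 24 to 48 hpf at 28.5°C. Pronephroi were then imaged by widefield fluorescence, and the fraction of embryos per treatment assigned by hand to the normal-kidney category is given.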

Assay [4] shares this test system. Kind of assay: pronephric angle neck segment to proximal convoluted tubule (mean of left and right), fold change vs DMSO control; higher = larger pronephric angle. The method in brief:
as §1

In assay [1], `NC(N)=Nc1nc(CSCC/C(N)=N/S(N)(=O)=O)cs1` [Famotidine] returned a glomerular separation of 1.11 ± 0.48. This compound had a glomerular width in assay [2] of 0.98 ± 0.038. For the same compound, the “fraction of imaged embryos annotated as normal kidney” value (“fraction of imaged embryos annotated” for short) in assay [3] was determined as 0.833. In addition, the “pronephric angle neck segment” value in assay [4] was 0.9801 ± 0.0036.
In the same order, the values of `Nc1nc(=S)c2ncn([C@@H]3O[C@H](CO)[C@@H](O)[C@H]3O)c2[nH]1` [Thioguanosine] are 1.01 ± 0.38, 1.02 ± 0.012, 0.917 and 1.03 ± 0.036.
In the same order, the values of `C[N+]1(C)CCC(OC(=O)C(O)(c2ccccc2)C2CCCC2)C1` (stereo unspecified) [Glycopyrrolate] are 1.14 ± 0.48, 1.02 ± 0.055, 0.583 and 1.06 ± 0.028.
In the same order, the values of `CCC(C)(C)c1ccc(CC(C)CN2C[C@@H](C)O[C@@H](C)C2)cc1` (stereo partly specified) [Amorolfine hydrochloride] are 0.874 ± 0.48, 0.987 ± 0.017, 0.917 and 0.983 ± 0.05.
`CC(CN(C)C)CN1c2ccccc2CCc2ccccc21` (stereo unspecified) [Trimipramine maleate salt] showed a glomerular separation in assay [1] of 0.996 ± 0.29. In assay [2], this compound yielded a glomerular width of 1.06 ± 0.087. In addition, in assay [3], the “fraction of imaged embryos annotated” value amounted to 0.833. Further, in assay [4], the “pronephric angle neck segment” value was 0.972 ± 0.048.
In the same order, the values of `O=S(=O)(O)c1cc(O)ccc1O` [Ethamsylate] are 1.12 ± 0.45, 0.89 ± 0.079, 0.917 and 0.9847 ± 0.0033.
In the same order, the values of `CCC(=O)OCC(=O)[C@@]1(OC(=O)CC)[C@H](C)C[C@H]2[C@H]3[C@H]([C@@H](O)C[C@@]21C)[C@@]1(C)C=CC(=O)C=C1C[C@H]3Cl` [Alclometasone dipropionate] are 1.33 ± 0.61, 1.23 ± 0.026, 0.333 and 1.0427 ± 2.1e-05.
In the same order, the values of `CCCOc1ccc(C(=O)OCCN(CC)CC)cc1N` [Proparacaine hydrochloride] are 0.768 ± 0.39, 0.93 ± 0.052, 0.833 and 0.998 ± 0.041.
For the compound `CC[C@H]1OC(=O)[C@H](C)[C@@H](O[C@H]2C[C@@](C)(OC)[C@@H](O)[C@H](C)O2)[C@H](C)[C@@H](O[C@@H]2O[C@H](C)C[C@H](N(C)C)[C@H]2O)[C@](C)(O)C[C@@H](C)C(=O)[C@H](C)[C@@H](O)[C@]1(C)O` [Erythromycin], in assay [1], the glomerular separation came to 1.19 ± 0.74. This compound returned a glomerular width in assay [2] of 1.042 ± 0.0044. In addition, the “fraction of imaged embryos annotated” value in assay [3] stood at 0.818. Besides, the “pronephric angle neck segment” value in assay [4] was determined as 0.9494 ± 0.0015.
